Some test systems named below: T-47D breast; BT-549 breast; MDA-MB-435 melanoma; SW-620 colon; MCF7 breast; HCC-2998 colon; KM12 colon; HCT-116 colon.
Holding throughout (assay): NCI-60 one-dose screen, 48 h (100 = growth as untreated, 0 = no growth, -100 = all killed)
Settings in all cases: 10 µM unless noted

This note sets out measurements from PubChem BioAssay (NCI).

Compounds without any hit were thinned out: in the full panel of roughly 83,000, 20% have a hit.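 In brief: 96-well plates, 48 h treatment, single concentration, percent growth endpoint.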 A number with no mark means an inactive call. Active and inactive are the calls of the source. How the source made its calls: active means growth percent below 10; inactive means the rest.

Turning to `Cc1ccc(S(=O)(=O)OCC(=O)Nc2ccc(C(=O)O)c(O)c2)cc1`, the growth in the assay on T-47D breast is 106%; in the assay on BT-549 breast, 89.2%; in the assay with MDA-MB-435 melanoma it was 114%; with SW-620 colon, 105%; with MCF7 breast it was 105%; with HCC-2998 colon, 87.6%. The growth with KM12 colon is 110%.
Consider `COc1ncc(-c2ccc3ncnc(Nc4cccc(Cl)c4)c3c2)cc1NS(=O)(=O)CCN1CCOCC1`, for which the growth with T-47D breast was -10.6% (active); in the assay on BT-549 breast, -4.07% (active); in the assay on MDA-MB-435 melanoma, 11.8%; in the assay on SW-620 colon, 29.5%; with MCF7 breast it was 7.16% (active); with HCC-2998 colon it was 18.9%. In addition, the growth in the assay with KM12 colon was 26%.
Take `COc1ccc(C2=CC(c3ccc(Oc4ccnc5cc(Cl)ccc45)c(OC)c3)c3c(nc(OC)[nH]c3=O)N2)cc1` (configuration not stated): the growth is 53.8% in the assay with T-47D breast; 39.5% in the assay with BT-549 breast; 71.3% in the assay on MDA-MB-435 melanoma; 50.2% in the assay on SW-620 colon; 35.7% with MCF7 breast; 35.8% in the assay with HCT-116 colon. Further, in the assay on KM12 colon, the growth was 65.5%.
With `O=S(=O)(NCCCNc1nccc(-c2c(-c3ccc(O)cc3)nc3sccn23)n1)c1ccc(F)cc1`, the growth with T-47D breast was -5.79% (active); in the assay with BT-549 breast it was 14%; with MDA-MB-435 melanoma, -17.9% (active); with SW-620 colon it was 9.69% (active); in the assay on MCF7 breast it was 6.45% (active); in the assay with HCC-2998 colon, -10.7% (active). Besides, the growth with KM12 colon was 11.9%.
With `CC(=O)Oc1cccc(OC(C)=O)c1OC(C)=O`, the growth with T-47D breast is 97.1%; in the assay on BT-549 breast, 94.3%; with MDA-MB-435 melanoma, 94.6%; in the assay on SW-620 colon, 114%; with MCF7 breast, 88.7%; in the assay on HCC-2998 colon it was 92.1%. The growth in the assay with KM12 colon was 105%.
As for `COc1cc(Br)c(OC)cc1Br`, the growth with T-47D breast was 82%; in the assay on BT-549 breast it was 97.7%; with MDA-MB-435 melanoma it was 105%; with SW-620 colon it was 94.7%; with MCF7 breast, 63.1%; in the assay on HCT-116 colon, 91.5%. Further, in the assay with KM12 colon, the growth is 76.3%.
Regarding `Cc1cc(Cl)ccc1OC(C)C(=O)Nc1nnc(C2CC2)s1` (configuration not stated), the growth is 90.9% in the assay with T-47D breast; 116% in the assay with BT-549 breast; 102% in the assay with MDA-MB-435 melanoma; 103% in the assay on SW-620 colon; 112% in the assay on MCF7 breast; 94.7% in the assay with HCT-116 colon. Besides, the growth with KM12 colon is 107%.
In the case of `COC(=O)CCCCCCN=Cc1c(O)c(O)c(C(C)C)c2cc(C)c(-c3c(C)cc4c(C(C)C)c(O)c(O)c(C=NCCCCCCC(=O)OC)c4c3O)c(O)c12`, the growth with T-47D breast is 20.6%; in the assay with BT-549 breast, 38.6%; in the assay with MDA-MB-435 melanoma, 17.2%; in the assay with SW-620 colon, 17.9%; with MCF7 breast, 7.98% (active); in the assay on HCC-2998 colon, 32.6%. Also, the growth with KM12 colon was 18.2%.
For the compound `COc1ccc2c(c1)NC(=O)CN2c1nc(C)nc2ccccc12`, the growth with T-47D breast was 55.5%; with BT-549 breast it was 1.24% (active); in the assay with MDA-MB-435 melanoma it was 1.13% (active); in the assay with SW-620 colon it was 22%; with MCF7 breast, 14.9%; in the assay on HCC-2998 colon, 16.6%. In addition, the growth in the assay with KM12 colon was 8.92% (active).
For the compound `COc1ccc(/C=C/C(=O)/C=C/c2cc3ccc(Cl)cc3[nH]c2=O)cc1`, the growth in the assay on T-47D breast is 67.3%; in the assay on BT-549 breast, 75.6%; with MDA-MB-435 melanoma, 81.5%; with SW-620 colon it was 66.1%; in the assay with MCF7 breast, 25.2%; in the assay on HCC-2998 colon, 93.1%. Also, the growth with KM12 colon is 72.5%.
In the case of `COc1ccc2c(c1)NC(=O)CN2c1nc(NC2CC2)nc2ccccc12`, the growth with T-47D breast was 13.2%; in the assay on BT-549 breast, -17% (active); in the assay with MDA-MB-435 melanoma it was -36% (active); in the assay on SW-620 colon it was 23.6%; in the assay with MCF7 breast it was 9.56% (active); in the assay with HCC-2998 colon it was 6.95% (active). Besides, the growth with KM12 colon was 3.45% (active).
`CC1(C)OC2COC3(C(=O)O)OC(C)(C)OC3C2O1` (configuration not stated): the growth is 90.2% with T-47D breast; 106% in the assay on BT-549 breast; 93.8% with MDA-MB-435 melanoma; 98.2% with SW-620 colon; 99.7% with MCF7 breast; 114% with HCT-116 colon. The growth in the assay on KM12 colon was 98.4%.
Regarding `C=CC(=O)N[C@H](/C=C/C(=O)OCC)Cc1ccc(-c2cc(Cl)cc(Cl)c2)cc1`, the growth with T-47D breast was 57.7%; in the assay with BT-549 breast, 84.6%; in the assay with MDA-MB-435 melanoma it was 96.1%; in the assay with SW-620 colon, 91.7%; with MCF7 breast, 82.8%; in the assay with HCT-116 colon it was 72.1%. Further, in the assay with KM12 colon, the growth was 89.8%.
With `CC1Cc2c(N(C)C)ncnc2N(C)c2ccc(Cl)cc21` (configuration not stated), the growth in the assay on T-47D breast is 37.1%; in the assay with BT-549 breast it was 24.6%; with MDA-MB-435 melanoma, -32.2% (active); in the assay on SW-620 colon, 17.9%; in the assay on HCT-116 colon, 16.9%; with HCC-2998 colon it was 50.1%. The growth in the assay on KM12 colon is 23.6%.
Turning to `C=C1C(=O)O[C@H]2[C@H]1CC/C(Cn1cc(-c3ccc(N)cc3)nn1)=C\CC[C@@]1(C)O[C@@H]21`, the growth in the assay with T-47D breast is -40.4% (active); with BT-549 breast, -43.3% (active); in the assay on MDA-MB-435 melanoma, -7.57% (active); in the assay on SW-620 colon, -44.8% (active); with HCT-116 colon, -56% (active); in the assay on HCC-2998 colon it was 50.8%. The growth with KM12 colon is 51.5%.
As for `COc1ccc(/C=C2\CCCC3=C2NC(C)=NC3c2ccc(OC)c(OC)c2)cc1OC` (configuration not stated), the growth with T-47D breast is 11.2%; in the assay on BT-549 breast, -16.1% (active); in the assay with MDA-MB-435 melanoma it was 1.49% (active); in the assay with SW-620 colon, -28.8% (active); in the assay with HCT-116 colon it was -95.7% (active); in the assay with HCC-2998 colon, -47.8% (active). Moreover, in the assay on KM12 colon, the growth is 6.19% (active).
On to `Cc1nc(Nc2cccnc2)sc1C(=O)/C=C/c1ccc(Cl)cc1`, for which the growth is 24.8% in the assay on T-47D breast; 15.2% in the assay with BT-549 breast; 5.05% (active) with MDA-MB-435 melanoma; 13.2% with MCF7 breast; 26.8% in the assay on HCT-116 colon; 84.8% in the assay with HCC-2998 colon.
As to `Nc1c(C(=O)Nc2ccccc2)sc2nc3c(cc12)CCC3`, the growth in the assay on T-47D breast is 101%; with BT-549 breast, 81.7%; with MDA-MB-435 melanoma, -1% (active); with SW-620 colon it was 53.1%; with HCT-116 colon, 66.6%; with HCC-2998 colon it was 89.4%. Further, the growth in the assay on KM12 colon is 52.8%.
`CCOC(=O)C(Cc1ccccc1)n1c(O)c(C=Nc2ccc(C(=O)OCCN(CC)CC)cc2)sc1=O` (configuration not stated): the growth with T-47D breast is 81.6%; in the assay with BT-549 breast it was 96.3%; in the assay on MDA-MB-435 melanoma, 90.1%; in the assay with SW-620 colon it was 97.6%; in the assay with HCT-116 colon it was 104%; in the assay with KM12 colon, 83.5%.
Turning to `Nc1c(C(=O)Nc2ccccc2)sc2nc3c(cc12)CN(Cc1ccccc1)CC3`, the growth with T-47D breast is 60.9%; with BT-549 breast, 50.8%; in the assay with MDA-MB-435 melanoma, 52.1%; in the assay with SW-620 colon, 76.9%; in the assay with HCT-116 colon, 65.1%; in the assay on HCC-2998 colon, 79.1%. In addition, in the assay with KM12 colon, the growth was 56.4%.
For `CC(=O)C1CCC(C)=CC1=O` (configuration not stated), the growth with T-47D breast was 90.2%; with BT-549 breast, 93.3%; with MDA-MB-435 melanoma, 103%; with SW-620 colon, 103%; with MCF7 breast, 88.4%; in the assay on HCC-2998 colon it was 103%. In addition, the growth with KM12 colon was 110%.
As to `CC1CCc2c(sc(NC(=O)CSc3nnc4ccccn34)c2C(N)=O)C1` (configuration not stated), the growth was 105% in the assay on T-47D breast; 142% in the assay on BT-549 breast; 99% in the assay with MDA-MB-435 melanoma; 109% with SW-620 colon; 104% in the assay on HCT-116 colon; 105% in the assay on HCC-2998 colon.
For `CCN(CC)CCCNc1nc(C)cc(Nc2ccc3nc(C)cc(N)c3c2)n1`, the growth was 92.2% in the assay with T-47D breast; 84.9% in the assay on BT-549 breast; 103% in the assay on MDA-MB-435 melanoma; 117% with SW-620 colon; 93% in the assay on HCT-116 colon; 97.6% in the assay with HCC-2998 colon. In the assay with KM12 colon, the growth is 101%.
Take `C=CCOc1cccc(/C=C/C(=O)c2sc(Nc3cccnc3)nc2C)c1`: the growth in the assay with T-47D breast was 61.3%; in the assay with BT-549 breast, 44%; in the assay with MDA-MB-435 melanoma it was 22.5%; in the assay with SW-620 colon, 15.5%; in the assay with MCF7 breast, 19.1%; in the assay with HCC-2998 colon it was 86.5%. For the same compound, the growth in the assay on KM12 colon is 24%.
As for `COc1ccc(-c2nc3sccn3c2-c2ccnc(NCCCNS(=O)(=O)c3ccc4ccccc4c3)n2)cc1`, the growth in the assay with T-47D breast was 32.6%; with BT-549 breast, 65.3%; in the assay with MDA-MB-435 melanoma, 50%; in the assay with SW-620 colon, 105%; in the assay with HCT-116 colon, 60.2%; in the assay on HCC-2998 colon, 84.1%. In the assay with KM12 colon, the growth was 50.1%.
Regarding `Cc1cccc2cc(/C=C/C(=O)/C=C/c3ccc(Cl)cc3)c(=O)[nH]c12`, the growth was 41.6% in the assay with T-47D breast; 7.28% (active) in the assay on BT-549 breast; -32.7% (active) with MDA-MB-435 melanoma; 8.48% (active) in the assay with SW-620 colon; -52.7% (active) with HCT-116 colon; -4.78% (active) in the assay with HCC-2998 colon. In addition, in the assay on KM12 colon, the growth is 8.42% (active).
On to `CCOc1ccc(/C=C/C=N/NC(N)=S)cc1`, for which the growth with T-47D breast is 38.2%; with BT-549 breast, 57.4%; in the assay with MDA-MB-435 melanoma it was 88.9%; in the assay with SW-620 colon, 87.2%; in the assay with HCT-116 colon it was 70.1%; with HCC-2998 colon, 70.1%.
`COc1ccc(C(=O)/C=C/c2cccc([N+](=O)[O-])c2)c(OC)c1`: the growth in the assay on T-47D breast is 26.6%; in the assay on BT-549 breast, 4.85% (active); with MDA-MB-435 melanoma it was 15.2%; in the assay with SW-620 colon, -67.4% (active); with HCT-116 colon, -80.1% (active); in the assay on HCC-2998 colon it was 36.6%. In addition, the growth in the assay on KM12 colon was 13.2%.
